Our source for the growth values is PubChem BioAssay (NCI).

Compounds without any hit were thinned out: in the full panel of roughly 83,000, 20% have a hit.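 Percent growth is the endpoint: 0 to 100 indicates growth inhibition (40 means 60% inhibition), 0 means no net growth, and negative values indicate cell death.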 A number with no mark means an inactive call. Calls of active or inactive are those of the source.

This test has as its system NCI-H226 lung. Briefly: NCI-60 one-dose screen, 48 h (100 = growth as untreated, 0 = no growth, -100 = all killed). As to conditions: 10 µM unless noted. How it is done: Growth inhibition of the NCI-H226 human Non-Small Cell Lung tumor cell line is measured as a screen for anti-cancer activity. Cells are grown in 96 well plates and exposed to the test compound for 48 hours. Compounds are tested at a single concentration, which is 10^-5 M for most compounds. The reported endpoint is percent growth (GI% or GIPRCNT), where numbers from 0 - 100% represent growth inhibition, and numbers from -100% - 0 represent cell death. For example, a value of 40 represents 60% growth inhibition. A value of 0 means no net growth occurred over the course of the experiment. A value of -40 indicates 40% of cells at the beginning of the experiment died by the end of the experiment. A value of -100 means all cells are dead at the end of the experiment.
NCI-60 Human Tumor Cell Lines Screen was performed using the standard one-dose NCI protocol, which is described in more detail at https://dtp.cancer.gov/discovery_development/nci-60/default.htm.
Compounds with GIPRCNT values below 10 were considered active. Activity score was based on GIPRCNT using the following formula: […]
Score is 0 for GIPRCNT values of 100 or above, 50 for GIPRCNT values of 0, and 100 for GIPRCNT values of -100.
For `CC(=O)OCC1OC(OC2C(COC(C)=O)OC(OCCC[S-])C(OC(C)=O)C2OC(C)=O)C(OC(C)=O)C(OC(C)=O)C1OC(C)=O.[Au+].c1ccc(CN2[CH-]N(Cc3ccccc3)C(c3ccccc3)=C2c2ccccc2)cc1` (stereo not given), the growth is 25.3%.
The value for `Cc1cccc(C)c1NCc1nnc(-c2ccc(O)cc2)o1` was 95.5%; that for `C=C(C)[C@@H]1CC[C@]2(C(=O)OCCCC[P+](c3ccccc3)(c3ccccc3)c3ccccc3)CC[C@]3(C)[C@H](CC[C@@H]4[C@@]5(C)CC[C@H](OC(=O)C(Cl)Cl)C(C)(C)[C@@H]5CC[C@]43C)[C@@H]12` was -78.5% (active).
As for `Cn1cc(-c2ccc3c(c2)ncn3-c2ccc(CC(=O)Nc3cc(C(C)(C)C)on3)cc2)cn1`, the growth was 22.2%.
With `COc1cccc(NC(=O)Nc2ccc(Nc3ncnc4[nH]c(C)c(C)c34)cc2)c1`, the growth was 101%.
In the case of `C=C(C)[C@@H]1CC[C@]2(C(=O)O)CC[C@]3(C)[C@H](CC[C@@H]4[C@@]5(C)C[C@@H](CC#Cc6ccccc6C)C(=O)C(C)(C)[C@@H]5CC[C@]43C)[C@@H]12` it was 23.7%.
Consider `CN(C)CCCn1c2c(c3cc(-c4cccc(S(N)(=O)=O)c4)ccc3c1=O)C(=O)c1ccccc1-2`, for which the growth is 77.8%.
In the case of `Cc1nc2sc(C(=O)Nc3ccccc3)c(N)c2cc1C(C)O` (stereo not given), the growth was 108%.
With `CC1=C/C(=N\N=C2/C=C(C)CC(C)(C)C2)CC(C)(C)C1`, the growth is 106%.
As to `COc1cc(-c2csc(NC(=O)Nc3ccc(Cl)cc3)n2)cc(OC)c1OC`, the growth is 32.6%.
In the case of `C=C1C(=O)O[C@H]2[C@H]1CC/C(COC(=O)Nc1nc3ccccc3[nH]1)=C\CC[C@@]1(C)O[C@@H]21`, the growth is 79.8%.
Regarding `CCCCc1n(Cc2ccc3ccccc3c2)c2ccccc2[n+]1Cc1ccc2ccccc2c1`, the growth was -72.7% (active).
In the case of `COC(=O)/C=C1\SC(=Nc2ccc(F)cc2)N(CCc2c[nH]c3ccccc23)C1=O` it was 91.2%; in that of `COc1ccc2nc(-c3ccc(OC)c(OC)c3)cc(-c3nnc(SCC(=O)Nc4ccc(C(C)=O)cc4)o3)c2c1`, 96.9%; in that of `COc1cc(NCC(=O)Nc2cc(Nc3cccc(C(F)(F)F)c3)ncn2)c(Cl)c(OC)c1Cl`, 94.9%.
`COc1ccc2c(c1)OC13Oc4cc(OC)ccc4C=C1CCCCC3=C2`: the growth was 88.4%.
As for `COc1ccc2nc3nc4ccc[nH]c4cc3c2c1`, the growth was 91.6%.
On to `Cc1nccc2c3ccc(OCc4cn(-c5ccccc5)nn4)cc3n(CCCc3ccccc3)c12`, for which the growth was 85.7%.
For the compound `NC(=O)C(O)(c1ccccc1)c1ccccc1`, the growth is 99.2%.
As to `CC1CCCN(CCCCCOc2ccc3oc4ccc(Cl)cc4c(=O)c3c2)C1` (stereo not given), the growth is 104%.
With `O=C1NC(c2ccc(F)cc2)N=C2C(c3ccccc3)=NOC12` (stereo not given), the growth is 99.9%.
`COc1ccccc1N1CCN(CCCOc2ccc(C(=O)/C=C3/C(=O)Nc4ccccc43)cc2)CC1`: the growth was 53%.
In the case of `S=C(Nc1ccccc1)c1ccccn1` it was 94.7%; in that of `CCCn1cc(/C=N\N=C2\C(=O)Nc3ccc(C)cc32)c2ccccc21`, 92%.
As to `C=C(C)[C@@H]1CC[C@]2(C(=O)NCCCO)CC[C@]3(C)[C@H](CC[C@@H]4[C@@]5(C)CCCNC(C)(C)[C@@H]5CC[C@]43C)[C@@H]12`, the growth is 79.8%.
In the case of `O=C(O)c1cn(C2CC2)c2cc(N3CCN(Cc4nnc(Nc5ccccc5)o4)CC3)c(F)cc2c1=O` it was 108%; in that of `CCOC(=O)NC(Cc1ccccc1)c1ccccc1` (stereo not given), 98.8%; in that of `COc1ccc2oc(=O)cc(-c3nc4ccc(N)cc4[nH]3)c2c1`, 72%.
Consider `CN1C(=O)c2cc(Cl)nc3c(NC(=O)c4cccc(Cl)c4)c(Cl)c(NC(=O)c4cccc(Cl)c4)c1c23`, for which the growth was 23.6%.
The value for `Cc1c(Cl)cccc1NC(=O)c1sc2nc3c(cc2c1N)CN(Cc1ccccc1)CC3` was 72.3%; that for `Cc1c(Cl)cccc1NC(=O)c1sc2nc3c(cc2c1N)COCC3` was 76.1%; that for `N#Cc1ccc(N2Cc3cc(Cl)ccc3OC3=C2C(=O)N(Cc2ccc(F)cc2)C3=O)cc1` was 92.6%.
Consider `N#Cc1c(NC(=O)c2cccs2)[n+]([O-])c2cc(C(F)(F)F)ccc2[n+]1[O-]`, for which the growth was 97.1%.
`C=C(C)[C@@H]1CC[C@]2(C(N)=O)CC[C@]3(C)[C@H](CC[C@@H]4[C@@]5(C)CCCNC(C)(C)[C@@H]5CC[C@]43C)[C@@H]12`: the growth is 86.3%.
Turning to `CCOCc1nc2ccccc2c(=O)[nH]1`, the growth is 91.7%.
The value for `OCCNc1nc(NCCO)nc(Nc2ccc(C3=NN(c4cc(Cl)cc(Cl)c4)C(c4ccccc4)C3)cc2)n1` (stereo not given) was 96.2%; that for `CN(CCC#N)C(=O)Nc1ccccc1` was 106%; that for `O=C1Nc2ccccc2C12C=C(c1ccccc1)Nc1c2c(-c2ccccc2)nn1-c1ccccc1` (stereo not given) was 96.9%.
In the case of `COc1ccc(N(C)c2nc(Cl)nc3ccn(C)c23)cc1`, the growth was 30.3%.
`CCCCN(CCCC)CC(CN(CC)CC)OC(=O)Nc1ccccc1` (stereo not given): the growth was 103%.
